Reference: PubChem BioAssay AID1159580 (chemical genetic matrix, 2015)
Where “and” joins values, the source holds several entries; their conditions need not be identical. Identical values can stand only once. Among all 5,500 compounds or so, about 2,000 (36%) were called active. About 18% were inconclusive and are not listed. Cut-off read from the data, not from the text of the source: active = normalized growth mostly below about 0.91 (no sharp cut-off); inconclusive = no clear call, values can overlap the other calls; inactive = mostly above about 0.92. Some of the results follow.

Experiment: chemical genetic growth profiling, strain panel (AID 1159580);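 note: tested at 20 µM; growth read once vehicle control cultures reached saturation at 30 °C; 1 = growth at the plate median or of vehicle wells; lower values mean less growth of the strain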
Details: S. cerevisiae deletion strains, growth OD

Measured: normalized growth

COC1=CC(=O)C=C(OC)C1=O
inactive: locus YAL021C, strain ccr4, hits give low values 1.03 | locus YAL026C, strain drs2, hits give low values 0.978 | locus YAL030W, strain snc1, hits give low values 0.991 | locus YBL061C, strain skt5, hits give low values 0.998 | locus YBR009C, strain hhf1, hits give low values 0.98 | locus YBR021W, strain FUR4, hits give low values 1.12 | locus YBR023C, strain chs3, hits give low values 0.998 | locus YBR171W, strain sec66, hits give low values 1.01 | locus YBR229C, strain ROT2, hits give low values 0.956 | locus YBR231C, strain swc5, hits give low values 0.982 | locus YBR279W, strain paf1, hits give low values 0.992 | locus YCL011C, strain gbp2, hits give low values 1.01 | locus YCL016C, strain dcc1, hits give low values 0.997 | locus YCL029C, strain bik1, hits give low values 0.97 | locus YCL061C, strain MRC1, hits give low values 1.01 | locus YCL069W, strain vba3, hits give low values 1 | locus YCR088W, strain abp1, hits give low values 1 | locus YDL005C, strain med2, hits give low values 1.02 | locus YDL035C, strain GPR1, hits give low values 1.01 | locus YDL040C, strain nat1, hits give low values 0.992 | locus YDL074C, strain BRE1, hits give low values 1.05 | locus YDL101C, strain DUN1, hits give low values 0.975 | locus YDL134C, strain PPH21, hits give low values 0.979 | locus YDL185W, strain tfp1, hits give low values 0.964 | locus YDL192W, strain arf1, hits give low values 0.995 | locus YDR001C, strain nth1, hits give low values 1 | locus YDR069C, strain doa4, hits give low values 1 | locus YDR101C, strain arx1, hits give low values 0.984 | locus YDR137W, strain rgp1, hits give low values 0.88 | locus YDR162C, strain NBP2, hits give low values 0.982 | locus YDR297W, strain sur2, hits give low values 0.978 | locus YDR318W, strain mcm21, hits give low values 0.998 | locus YDR334W, strain swr1, hits give low values 1.01 | locus YDR335W, strain msn5, hits give low values 1.01 | locus YDR388W, hits give low values 0.983 | locus YDR392W, strain spt3, hits give low values 0.879 | locus YDR502C, strain sam2, hits give low values 0.988 | locus YEL003W, strain gim4, hits give low values 0.992 | locus YEL037C, strain rad23, hits give low values 1.01 | locus YEL061C, strain CIN8 (second series), hits give low values 1 | locus YEL061C, strain CIN8, hits give low values 0.988 | locus YER015W, strain faa2, hits give low values 0.997 | locus YER016W, strain bim1, hits give low values 0.97 | locus YER110C, hits give low values 0.97 | locus YER111C, strain swi4, hits give low values 1.01 | locus YER155C, strain BEM2 (second series), hits give low values 1.02 | locus YER155C, strain BEM2, hits give low values 1 | locus YER167W, strain BCK2, hits give low values 1 | locus YFR010W, strain ubp6, hits give low values 1 | locus YGL078C, strain dbp3, hits give low values 0.99 | locus YGL086W, strain mad1, hits give low values 0.983 | locus YGL167C, strain pmr1, hits give low values 0.987 | locus YGL173C, strain kem1, hits give low values 1.01 | locus YGL227W, strain vid30, hits give low values 0.998 | locus YGL240W, strain doc1, hits give low values 0.914 | locus YGL248W, strain PDE1, hits give low values 0.996 | locus YGL253W, strain hxk2, hits give low values 1.01 | locus YGR135W, strain pre9, hits give low values 1 | locus YGR252W, strain gcn5, hits give low values 1.16 | locus YHR013C, strain ard1, hits give low values 1.04 | locus YHR027C, strain rpn1, hits give low values 0.995 | locus YHR030C, strain SLT2, hits give low values 0.994 and 1.02 | locus YHR079C, strain IRE1 (second series), hits give low values 0.984 | locus YHR079C, strain IRE1, hits give low values 1.01 | locus YHR094C, strain hxt1, hits give low values 0.976 | locus YHR129C, strain ARP1, hits give low values 0.997 | locus YHR142W, strain chs7, hits give low values 1.01 | locus YHR200W, strain rpn10, hits give low values 1.01 | locus YIL066C, strain RNR3, hits give low values 0.988 | locus YIL073C, strain SPO22, hits give low values 0.975 | locus YIL125W, strain kgd1, hits give low values 0.995 | locus YIR030C, strain dcg1, hits give low values 0.989 | locus YJL092W, strain hpr5, hits give low values 1 | locus YJL095W, strain BCK1 (second series), hits give low values 0.996 | locus YJL095W, strain BCK1, hits give low values 0.982 and 1.03 | locus YJL115W, strain asf1, hits give low values 1.01 | locus YJL129C, strain trk1, hits give low values 1.01 | locus YJL134W, strain LCB3, hits give low values 0.99 | locus YJL154C, strain vps35, hits give low values 1.01 | locus YJL164C, strain tpk1, hits give low values 0.999 | locus YJL166W, strain qcr8, hits give low values 0.99 | locus YJL168C, strain set2, hits give low values 0.998 | locus YJL187C, strain SWE1 (second series), hits give low values 0.987 | locus YJR043C, strain POL32, hits give low values 1 | locus YJR066W, strain TOR1, hits give low values 0.941
active: locus YDR159W, strain sac3, hits give low values 0.794 | locus YDR195W, strain ref2 1.18 [resistant]
